{"source": "PubChem BioAssay (EPA / NIEHS)", "note": "Activity calls are given as the source filed them. How the source made its calls: active means hit-call score of the fitted dose curve at least 0.9, where 1 is the maximum; inactive means score below 0.9."}
{"read-out": "Intercellular Adhesion Molecule 1 (ICAM1), ICAM1 (gene 3383)", "assay": "BSK_KF3CT_ICAM1: BioMAP Diversity Plus: KF3CT Assay for Intercellular Adhesion Molecule 1 (ICAM1) Biomarker Activity (AID 2283067)", "conditions": "primary human keratinocytes with fibroblasts; actives raise or lower the signal", "description": "BSK_KF3CT is a cell-based, multiplexed-readout assay that uses keratinocytes and foreskin fibroblasts, a human skin primary cell co-culture, with measurements taken at 24 hours after chemical dosing in a 96-well plate.BSK_KF3CT_ICAM1 is an assay component measured in the BSK_KF3CT assay. It measures ICAM-1 antibody related to regulation of gene expression using ELISA technology.Data from the assay component BSK_KF3CT_ICAM1 was analyzed into 1 assay endpoint. This assay endpoint, BSK_KF3CT_ICAM1, was analyzed with bidirectional fitting relative to DMSO as the negative control and baseline of activity. Using a type of binding reporter, gain or loss-of-signal activity can be used to understand changes in the signaling as they relate to the gene ICAM1. Furthermore, this assay endpoint can be referred to as a primary readout, because this assay has produced multiple assay endpoints where this one serves a signaling function. To generalize the intended target to other relatable targets, this assay endpoint is annotated to the cell adhesion molecules intended target family, where the subfamily is Immunoglobulin CAM.\nThe levels of cell surface (or secreted, indicated by the prefix \"s\") biomarker endpoints were measured by ELISA. Overt cytotoxicity to cells in confluent adherent cultures (all systems other than the BT system) was assessed by measuring total protein levels using sulforhodamine B (SRB) staining in parallel cultures at the time of biomarker measurements, indicated as SRB endpoints. For proliferation assays for adherent cell types, individual cell types are cultured at sub-confluence and relative cell numbers quantified by SRB staining at time points optimized for each system (48 h: 3C and CASM3C systems; 72 h: BT and HDF3CGF systems; 96 h: SAg system). SRB was performed by staining cells with 0.1% SRB after fixation with 10% TCA and reading wells at 560 nm.Viability and proliferation of PBMC (T cells) was quantified by Alamar Blue reduction for the SAg and BT systems. For PBMC viability (referred to as PBMC Cytotoxicity within the assay endpoint names), cells were plated (75,000/well in a 96-well plate) and then chemical samples added for 1 h before addition of activators, SEB and TSST-1 (20 ng/mL final concentration each). Cells were incubated for 90 h. Then, Alamar Blue (20 uL/well) (Invitrogen, Cat DAL1100) was added for 6 h, and the plates were read with a fluorescence microplate reader at 546/580 nm (excitation/emission). For PBMC proliferation, cells were plated and activated as above but incubated for only 16 h prior to addition of Alamar Blue. Plates were read after 6 h."}
{"smiles": "Oc1c(I)cc(I)cc1I", "AC50": "20 µM (active)"}
{"smiles": "COP(=S)(OC)Oc1cc(Cl)c(Cl)cc1Cl", "outcome": "inactive"}
{"smiles": "COP(=S)(OC)Oc1ccc(S(=O)(=O)N(C)C)cc1", "outcome": "inactive"}
{"smiles": "O=S(=O)(c1ccc(Cl)cc1)c1ccc(Cl)cc1", "outcome": "inactive"}
{"smiles": "O=c1[nH]c(=O)[nH]c(=O)[nH]1", "outcome": "inactive"}
{"smiles": "CN(C)N=O", "outcome": "inactive"}
{"smiles": "O=C(O)C(Cl)(Cl)Cl", "outcome": "inactive"}
{"smiles": "CCC(C)(C)c1ccc(O)c(C(C)(C)CC)c1", "AC50": "11.7 µM (active)"}
{"smiles": "Oc1ccc(-c2ccccc2)cc1", "outcome": "inactive"}
{"smiles": "COC(=O)c1sccc1S(=O)(=O)NC(=O)Nc1nc(C)nc(OC)n1", "outcome": "inactive"}
{"smiles": "O=C1C2(Cl)C3(Cl)C4(Cl)C(Cl)(Cl)C5(Cl)C3(Cl)C1(Cl)C5(Cl)C24Cl", "note": "(stereo not given)", "AC50": "33 µM (active)"}
{"smiles": "COc1cc(-c2ccc(N)c(OC)c2)ccc1N", "outcome": "inactive"}
{"smiles": "ClC1=C(Cl)[C@]2(Cl)[C@H]3[C@H]([C@H]4C=C[C@H]3C4)[C@@]1(Cl)C2(Cl)Cl", "outcome": "inactive"}
{"smiles": "NC(=S)Nc1ccccc1", "outcome": "inactive"}
{"smiles": "CC(C)c1ccc(CO)cc1", "outcome": "inactive"}
{"smiles": "O=Cc1cccc(Oc2ccccc2)c1", "outcome": "inactive"}
{"smiles": "COP(=S)(OC)Oc1ccc(Sc2ccc(OP(=S)(OC)OC)cc2)cc1", "outcome": "inactive"}
{"smiles": "C(=NC1CCCCC1)=NC1CCCCC1", "AC50": "20 µM (active)"}
{"smiles": "CCCCC(CC)CO[N+](=O)[O-]", "note": "(stereo not given)", "AC50": "30.9 µM (active)"}
{"smiles": "Cc1ccccc1N", "outcome": "inactive"}
{"smiles": "CC(=O)C(Cl)C(=O)N(C)C", "note": "(stereo not given)", "outcome": "inactive"}
{"smiles": "CCN1CCC2(CC1)COc1cc3c(cc12)N(C(=O)c1ccc(-c2ccc(-c4nnc(C)o4)cc2C)cc1)CC3", "AC50": "28.6 µM (active)"}
{"smiles": "CC(C)(C)CC(C)(C)c1ccc(O)cc1", "AC50": "11.3 µM (active)"}
{"smiles": "O=C(O)C(F)(F)C(F)(F)C(F)(F)C(F)(F)C(F)(F)C(F)(F)F", "outcome": "inactive"}
{"smiles": "CC(=O)OC(c1ccccc1)C(Cl)(Cl)Cl", "note": "(stereo not given)", "outcome": "inactive"}
{"smiles": "BrCCBr", "outcome": "inactive"}
{"smiles": "C=CC(=O)OCCCCCC(C)C", "outcome": "inactive"}
{"smiles": "NC(=O)O", "outcome": "inactive"}
{"smiles": "COc1cc(OC)nc(NC(=O)NS(=O)(=O)c2ncccc2C(=O)N(C)C)n1", "outcome": "inactive"}
{"smiles": "Nc1cccc2ccccc12", "outcome": "inactive"}
{"smiles": "CCOP(=S)(OCC)Oc1nc(Cl)c(Cl)cc1Cl", "outcome": "inactive"}
{"smiles": "O=[N+]([O-])c1ccc2c3c(cccc13)CC2", "outcome": "inactive"}
{"smiles": "CC1(C)Cc2cccc(O)c2O1", "outcome": "inactive"}
{"smiles": "Nc1ncc([N+](=O)[O-])s1", "outcome": "inactive"}
{"smiles": "ClC1(Cl)C2(Cl)C3(Cl)C4(Cl)C(Cl)(Cl)C5(Cl)C3(Cl)C1(Cl)C5(Cl)C24Cl", "note": "(stereo not given)", "outcome": "inactive"}
{"smiles": "ClC(Cl)=C(Cl)C(Cl)=C(Cl)Cl", "AC50": "32.4 µM (active)"}
{"smiles": "Cn1sc(Cl)cc1=O", "AC50": "20 µM (active)"}
{"smiles": "Nc1ccc(-c2ccc(N)c(Cl)c2)cc1Cl", "outcome": "inactive"}
{"smiles": "CC(C)(OO)c1ccccc1", "outcome": "inactive"}
{"smiles": "CCCCCCCCc1ccc(O)cc1", "AC50": "31.2 µM (active)"}
